PubChem BioAssay (NCATS)
Values joined by “and” are separate entries in the source; they are usually repeats but may differ in a detail not shown here. Equal entries are not always repeated. Results filed as inconclusive are left out. Unmarked numbers belong to inactive results. Active and inactive are the calls of the source. The call rests on the fitted dose curve; in most records, active means well fitted activation curve with a large enough effect; inconclusive means small, poorly fitted or top-dose-only effect; inactive means no such curve, though single readings can be large or run the other way.

molecular target: Cellular tumor antigen p53 (Homo sapiens) (UniProt P04637); assay: Primary qHTS for small molecule compounds that upregulate eGFP-tagged delta133p53alpha (in N-terminal) cells. (AID 2060322); conditions: NCI-H358 eGFP-delta133p53alpha fluorescence, 24 h; activation: active compounds read high; further: nearly all actives have a fitted effect of over 75% in size;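 on activation: cells pre-induced with doxycycline then dosed without doxycycline; series mostly up to about 56 µM; 0% = DMSO vehicle and 100% = reference activator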
Summary of the method: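 NCI-H358 cells pre-induced 24 h with 10 ng/ml doxycycline for eGFP-delta133p53alpha, plated dox-free and exposed 24 h at 37C to titrated compounds. Fixed, Hoechst-stained; gated GFP peak intensity by laser scanning cytometry, normalized to DMSO (0%) and 57.5 uM 5-azacytidine (100%).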
Potency means the concentration at half of the fitted maximal effect.

Cellular tumor antigen p53 (Homo sapiens), sequence (P04637 whole entry, looked up): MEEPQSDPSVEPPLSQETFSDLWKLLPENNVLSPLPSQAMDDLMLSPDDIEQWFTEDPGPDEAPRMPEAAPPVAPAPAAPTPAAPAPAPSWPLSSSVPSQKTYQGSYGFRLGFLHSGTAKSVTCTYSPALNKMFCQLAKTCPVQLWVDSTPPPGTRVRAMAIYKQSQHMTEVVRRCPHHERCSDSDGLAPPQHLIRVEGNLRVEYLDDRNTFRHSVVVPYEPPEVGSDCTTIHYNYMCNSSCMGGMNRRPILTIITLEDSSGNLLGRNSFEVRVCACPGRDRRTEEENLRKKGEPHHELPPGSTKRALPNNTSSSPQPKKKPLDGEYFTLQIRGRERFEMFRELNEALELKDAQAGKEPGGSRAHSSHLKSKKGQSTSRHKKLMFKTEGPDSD

SMILES | activation | Potency
CCC(C(=O)OCCN1CCOC(c2ccccc2)C1C)c1ccccc1 (stereo not given) | -7.53% | –
O=C(O)Cc1sc(-c2ccccc2)nc1-c1ccc(Cl)cc1 | -17.6% | –
NNc1nnc(NN)c2ccccc12 | -35.1% | –
C=CC1=C(C(=O)O)N2C(=O)[C@@H](NC(=O)C(=NO)c3csc(N)n3)[C@H]2SC1 | -4.61% | –
O=C(Cn1ccnc1[N+](=O)[O-])NCCO | -9.21% | –
COc1ccc(/C(C)=C/C(=O)O)c(OC)c1 | -10.7% | –
Nc1ccc(C(=O)Nc2ccccc2N)cc1 | -7.53% | –
CC[N+](C)(CC)CCOC(=O)C(O)(c1ccccc1)C1CCCCC1 (stereo not given) | -16.7% | –
CO[C@H]1/C=C\O[C@@]2(C)Oc3c(C)c(O)c4c(O)c(c(C=NN5CCN(C6CCCC6)CC5)c(O)c4c3C2=O)NC(=O)C(C)=CC=C[C@H](C)[C@H](O)[C@@H](C)[C@@H](O)[C@@H](C)[C@H](OC(C)=O)[C@H]1C | – | 24.3 µM (active)
Cc1cccc(C=NNc2cc(N3CCOCC3)nc(OCCc3ccccn3)n2)c1 | -13.3% | –
CO[C@H]1/C=C\O[C@@]2(C)Oc3c(C)c(O)c4c(O)c(c5c(nc6cc(C)ccn65)c4c3C2=O)NC(=O)/C(C)=C\C=C/[C@H](C)[C@H](O)[C@@H](C)[C@@H](O)[C@@H](C)[C@H](OC(C)=O)[C@@H]1C | -1.91% | –
Cc1ccc(C(=O)C(=O)O)cc1C | -13% | –
Cc1cc(NS(=O)(=O)c2ccc(N)cc2)no1 | -13.4% and 7.02% | –
Nc1ccc(C(=O)O)c(O)c1 | 20.9% | –
Cc1cccn2c(=O)c(-c3nnn[nH]3)cnc12 | -7.34% | –
O=C(O)COc1nn(Cc2ccccc2)c2ccccc12 | 28.8% | –
CN/C(=C\[N+](=O)[O-])NCCSCc1csc(CN(C)C)n1 | -0.837% | –
O=c1[nH]c(=O)n([C@H]2C[C@@H](O)[C@@H](CO)O2)cc1C=CBr | 11.1% | –
CCCCN(CCCC)C(C(N)=O)c1ccc(OC)cc1 (stereo not given) | 20.9% | –
Cc1cc(Nc2cc(N3CCN(C)CC3)nc(C=Cc3ccccc3)n2)n[nH]1 | 51.8% | –

SMILES | activation | Potency
O=C(NCC(O)CO)c1c(I)c(C(=O)NCC(O)CO)c(I)c(N(CCO)C(=O)CO)c1I (stereo not given) | -8.37% | –
CCCCOC(=O)CCCCCCCCC(=O)OCCCC | -7.53% | –
O=C(Cn1ccnc1[N+](=O)[O-])NCc1ccccc1 | -10.9% | –
CNS(=O)(=O)Cc1ccc2[nH]cc(CCN(C)C)c2c1 | -6.69% and -7.27% | –
CCOC(=O)[C@H](CCc1ccccc1)N[C@@H](C)C(=O)N1Cc2cc(OC)c(OC)cc2C[C@H]1C(=O)O | -5.86% | –
CC(COc1ccccc1)NC(C)C(O)c1ccc(O)cc1 (stereo not given) | 18.6% | –
COc1ccnc2c1CCCCC2S(=O)c1nc2ccccc2[nH]1 (stereo not given) | 11.9% | –
Cc1cc2nc3c(=O)[nH]c(=O)nc-3n(C[C@H](O)[C@H](O)[C@H](O)CO)c2cc1C | -36.8% | –
Cc1cccc(C)c1NC(=O)CN1CCCCCC1 | 6.69% | –
CC(=O)N1CCN(c2ccc(O)cc2)CC1 | -15.3% | –
CCCC(=O)OCOC(=O)C1=C(C)NC(C)=C(C(=O)OC)C1c1cccc(Cl)c1Cl (stereo not given) | -26.6% | –
CC(C)C(=O)Nc1cccc(C(F)(F)F)c1 | -15.3% | –
CCOc1c(N2CCOCC2)cnn(C)c1=O | -4.18% | –
CCOC(=O)[C@H](CCc1ccccc1)N[C@@H](C)C(=O)N1Cc2ccccc2C[C@H]1C(=O)O | 17.6% | –
CC(C)=CCCC(C)=CCCC(C)=CCSc1ccccc1C(=O)O | 4.74% | –
CCCCCCCCCCCCOCCOCCOCCOCCOCCOCCOCCOCCOCCO | 6.21% | –
CO[C@H]1O[C@@H]2O[C@@]3(C)CC[C@@H]4[C@@H](C)CC[C@@H]([C@H]1C)[C@@]24OO3 | 20% | –
COC1=C2C[C@@H](C)C[C@H](OC)[C@@H](O)[C@@H](C)C=C(C)[C@H](OC(N)=O)[C@@H](OC)C=CC=C(C)C(=O)NC(=CC1=O)C2=O | -17.1% | –
COc1ccc2c3c1OC1C[C@@H](O)C=C[C@@]31CCN(C)C2 (stereo not given in full) | 8.8% | –
CCn1c(=O)c2c(nc(C=Cc3ccc(OC)c(OC)c3)n2C)n(CC)c1=O | -8.1% | –
